# Measured values published in PubChem BioAssay (NCI).
# Compounds without any hit were thinned out: in the full panel of roughly 79,000, 15% have a hit. Values without a mark were called inactive. The source made the active and inactive calls. Cut-off read from the data, not from the text of the source: active = growth inhibition above about 70%; inactive = the rest.
# Assays:
# [1] = NCI Yeast Anticancer Drug Screen. Data for the rad52 strain (AID 147);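 note: 0% = growth of vehicle-treated control cultures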; details: S. cerevisiae rad52 mutant growth inhibition, stronger effect = higher value
# Outline: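 The repair-mutant yeast strain was incubated with compounds, then growth was read and inhibition derived relative to vehicle.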
# [2] = NCI Yeast Anticancer Drug Screen. Data for the wt1 strain (AID 149);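 note: 0% = growth of vehicle-treated wt1 cultures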; details: S. cerevisiae wt1 strain (SPY 50644) growth inhibition, stronger effect = higher value
# Outline: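 The wt1 strain was treated with compounds, and growth was compared with vehicle-treated cultures to give inhibition.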
# [3] = NCI Yeast Anticancer Drug Screen. Data for the rad50EPP+ strain (AID 151);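 note: 0% = growth of vehicle-treated control cultures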; details: S. cerevisiae rad50 mutant strain, stronger effect = higher value
# Outline: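 Vehicle-normalised growth inhibition; rad50EPP+ yeast strain, altered in DNA damage repair, compound-treated.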
# [4] = NCI Yeast Anticancer Drug Screen. Data for the mgt1 strain (AID 153); details: S. cerevisiae mgt1 mutant growth inhibition, stronger effect = higher value
# Outline: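 Vehicle-normalized growth inhibition is determined in mgt1 yeast, a strain selected for a defined alteration in DNA repair or cell cycle control.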
# [5] = NCI Yeast Anticancer Drug Screen. Data for the rad50 strain (AID 155);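 note: 0% = growth of vehicle-only cultures of the same strain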; details: S. cerevisiae rad50 strain growth inhibition, stronger effect = higher value
# Outline: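 Cells are treated with compound, grown, and their growth is then scored against vehicle-only cultures of the same repair-deficient yeast strain.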
# [6] = NCI Yeast Anticancer Drug Screen. Data for the mec2-1 strain (AID 157); details: S. cerevisiae mec2-1 strain, stronger effect = higher value
# Outline: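 Mutant yeast (mec2-1) grown with compound; growth inhibition relative to vehicle control reported.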
# [7] = NCI Yeast Anticancer Drug Screen. Data for the rad14 strain (AID 159);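 note: 0% = growth of vehicle-treated control cultures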; details: S. cerevisiae rad14 strain growth inhibition, stronger effect = higher value
# Outline: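 Readout: yeast growth inhibition, referenced to vehicle-only cultures. Strain bears a defined alteration in DNA damage repair.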
# [8] = NCI Yeast Anticancer Drug Screen. Data for the sgs1 mgt1 strain (AID 161);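 note: 0% = growth of cultures given vehicle only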; details: S. cerevisiae sgs1 mgt1 strain, stronger effect = higher value
# Outline: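 This yeast growth screen uses a strain with defined DNA-repair lesions; compound-treated growth is compared with vehicle-treated growth.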
# [9] = NCI Yeast Anticancer Drug Screen. Data for the CLN2oe strain (AID 163);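 note: 0% = growth of vehicle-only control cultures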; details: S. cerevisiae CLN2oe strain, stronger effect = higher value
# Outline: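 Compounds are applied to yeast harbouring a defined cell-cycle control change; reduced growth compared with vehicle-treated controls gives the value.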
# [10] = NCI Yeast Anticancer Drug Screen. Data for the cln2 rad14 strain (AID 165);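 note: 0% = growth equal to vehicle treated cultures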; details: S. cerevisiae cln2 rad14 strain, stronger effect = higher value
# Outline: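 Readout is yeast growth inhibition versus vehicle-treated controls, using a strain with cln2 and rad14 alterations exposed to compound.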
# [11] = NCI Yeast Anticancer Drug Screen. Data for the bub3 strain (AID 167); details: S. cerevisiae bub3 mutant strain, stronger effect = higher value
# Outline: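 Part of a panel of yeast mutants defective in DNA damage repair or cell cycle regulation. Each strain is grown with compound, and inhibition is calculated relative to solvent-treated cultures.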
# [12] = NCI Yeast Anticancer Drug Screen. Data for the wt2 strain (AID 169);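 note: 0% = growth of vehicle-treated yeast cultures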; details: S. cerevisiae wt2 strain growth inhibition, stronger effect = higher value
# Outline: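 Against vehicle-treated controls, the growth of yeast exposed to each compound was compared, and the inhibition was recorded.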
# [13] = NCI Yeast Anticancer Drug Screen. Data for the mlh1 strain (AID 171);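 note: 0% = growth of vehicle-treated control cultures of the same strain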; details: S. cerevisiae mlh1 strain growth inhibition, stronger effect = higher value
# Outline: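 Measured: yeast growth. Reference: vehicle-treated controls. Organism: strain with a defined alteration affecting DNA damage repair or cell cycle control, treated with compound.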
# [14] = NCI Yeast Anticancer Drug Screen. Data for the sgs1 strain (AID 173);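 note: 0% = growth of vehicle-only control cultures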; details: S. cerevisiae sgs1 mutant, stronger effect = higher value
# Outline: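 Each compound was added to cultures of the altered yeast strain. Growth was recorded, and inhibition was derived by comparison with vehicle controls.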
# [15] = NCI Yeast Anticancer Drug Screen. Data for the mlh1 rad18 strain (AID 175); details: S. cerevisiae mlh1 rad18 strain growth inhibition, stronger effect = higher value
# Outline: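 Genetically defined yeast (DNA repair-deficient) exposed to compounds; growth inhibition determined relative to vehicle.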
# [16] = NCI Yeast Anticancer Drug Screen. Data for the rad18 strain (AID 177); details: S. cerevisiae rad18 mutant growth inhibition, stronger effect = higher value
# Outline: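 Vehicle-treated cultures served as the baseline for scoring compound-induced growth inhibition in DNA-repair-mutant yeast.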
# [17] = at 5.0 µM (retest, dose inferred, filed as 0.5)
# [18] = at 50.0 µM (retest, dose inferred, filed as 5.0)
smiles,measurement,setting,value
CN(C)c1nc2sc3c(c2c(=O)o1)CCCC3,growth inhibition,[1]; at 1.2 µM,2%
same,growth inhibition,[1]; at 3.7 µM,5%
same,growth inhibition,[1]; at 11.0 µM,6%
same,growth inhibition,[1]; at 33.0 µM,26%
same,growth inhibition,[1]; at 100.0 µM,36%
same,growth inhibition,[2]; at 1.2 µM,-5%
same,growth inhibition,[2]; at 3.7 µM,-4%
same,growth inhibition,[2]; at 11.0 µM,-4%
same,growth inhibition,[2]; at 33.0 µM,8%
same,growth inhibition,[2]; at 100.0 µM,32%
same,growth inhibition,[3]; at 1.2 µM,13%
same,growth inhibition,[3]; at 3.7 µM,14%
same,growth inhibition,[3]; at 11.0 µM,21%
same,growth inhibition,[3]; at 33.0 µM,23%
same,growth inhibition,[3]; at 100.0 µM,22%
same,growth inhibition,[4]; at 1.2 µM,-5%
same,growth inhibition,[4]; at 3.7 µM,-7%
same,growth inhibition,[4]; at 11.0 µM,0%
same,growth inhibition,[4]; at 33.0 µM,16%
same,growth inhibition,[4]; at 100.0 µM,31%
same,growth inhibition,[5]; at 1.2 µM,3%
same,growth inhibition,[5]; at 3.7 µM,6%
same,growth inhibition,[5]; [17],-4%
same,growth inhibition,[5]; at 11.0 µM,-13%
same,growth inhibition,[5]; at 33.0 µM,29%
same,growth inhibition,[5]; [18],43%
same,growth inhibition,[5]; at 50.0 µM,68.9%
same,growth inhibition,[5]; at 100.0 µM,45%
same,growth inhibition,[6]; at 1.2 µM,1%
same,growth inhibition,[6]; at 3.7 µM,-1%
same,growth inhibition,[6]; [17],-4%
same,growth inhibition,[6]; at 11.0 µM,0%
same,growth inhibition,[6]; at 33.0 µM,26%
same,growth inhibition,[6]; [18],29%
same,growth inhibition,[6]; at 50.0 µM,27.9%
same,growth inhibition,[6]; at 100.0 µM,39%
same,growth inhibition,[7]; at 1.2 µM,1%
same,growth inhibition,[7]; at 3.7 µM,-3%
same,growth inhibition,[7]; at 11.0 µM,3%
same,growth inhibition,[7]; at 33.0 µM,27%
same,growth inhibition,[7]; at 100.0 µM,45%
same,growth inhibition,[8]; [17],-7%
same,growth inhibition,[8]; [18],19%
same,growth inhibition,[8]; at 50.0 µM,54.3%
same,growth inhibition,[9]; at 1.2 µM,1%
same,growth inhibition,[9]; at 3.7 µM,-1%
same,growth inhibition,[9]; at 11.0 µM,-2%
same,growth inhibition,[9]; at 33.0 µM,26%
same,growth inhibition,[9]; at 100.0 µM,40%
same,growth inhibition,[10]; [17],26%
same,growth inhibition,[10]; [18],13%
same,growth inhibition,[10]; at 50.0 µM,-6.65%
same,growth inhibition,[11]; at 1.2 µM,27%
same,growth inhibition,[11]; at 3.7 µM,39%
same,growth inhibition,[11]; [17],39%
same,growth inhibition,[11]; at 11.0 µM,44%
same,growth inhibition,[11]; at 33.0 µM,55%
same,growth inhibition,[11]; [18],92% (active)
same,growth inhibition,[11]; at 50.0 µM,75.2% (active)
same,growth inhibition,[11]; at 100.0 µM,69%
same,growth inhibition,[12]; at 1.2 µM,-1%
same,growth inhibition,[12]; at 3.7 µM,0%
same,growth inhibition,[12]; at 11.0 µM,1%
same,growth inhibition,[12]; at 33.0 µM,26%
same,growth inhibition,[12]; at 100.0 µM,35%
same,growth inhibition,[13]; at 1.2 µM,-3%
same,growth inhibition,[13]; at 3.7 µM,-4%
same,growth inhibition,[13]; at 11.0 µM,-2%
same,growth inhibition,[13]; at 33.0 µM,26%
same,growth inhibition,[13]; at 100.0 µM,31%
same,growth inhibition,[14]; at 1.2 µM,-3%
same,growth inhibition,[14]; at 3.7 µM,-4%
same,growth inhibition,[14]; at 11.0 µM,-1%
same,growth inhibition,[14]; at 33.0 µM,19%
same,growth inhibition,[14]; at 100.0 µM,36%
same,growth inhibition,[15]; [17],-9%
same,growth inhibition,[15]; [18],90% (active)
same,growth inhibition,[15]; at 50.0 µM,50.6%
same,growth inhibition,[16]; at 1.2 µM,0%
same,growth inhibition,[16]; at 3.7 µM,1%
same,growth inhibition,[16]; at 11.0 µM,3%
same,growth inhibition,[16]; at 33.0 µM,18%
same,growth inhibition,[16]; at 100.0 µM,48%
C/C(=N\NC(=S)N1CCCCC1)c1cccc(C)n1,growth inhibition,[1]; at 1.2 µM,-4%
same,growth inhibition,[1]; at 3.7 µM,91% (active)
same,growth inhibition,[1]; at 11.0 µM,97% (active)
same,growth inhibition,[1]; at 33.0 µM,99% (active)
same,growth inhibition,[1]; at 100.0 µM,99% (active)
same,growth inhibition,[2]; at 1.2 µM,41%
same,growth inhibition,[2]; at 3.7 µM,95% (active)
same,growth inhibition,[2]; at 11.0 µM,98% (active)
same,growth inhibition,[2]; at 33.0 µM,99% (active)
same,growth inhibition,[2]; at 100.0 µM,99% (active)
same,growth inhibition,[3]; at 1.2 µM,-8%
same,growth inhibition,[3]; at 3.7 µM,38%
same,growth inhibition,[3]; at 11.0 µM,95% (active)
same,growth inhibition,[3]; at 33.0 µM,99% (active)
same,growth inhibition,[3]; at 100.0 µM,99% (active)
same,growth inhibition,[4]; at 1.2 µM,49%
same,growth inhibition,[4]; at 3.7 µM,94% (active)
same,growth inhibition,[4]; at 11.0 µM,99% (active)
same,growth inhibition,[4]; at 33.0 µM,99% (active)
same,growth inhibition,[4]; at 100.0 µM,98% (active)
same,growth inhibition,[5]; at 1.2 µM,23%
same,growth inhibition,[5]; at 3.7 µM,94% (active)
same,growth inhibition,[5]; [17],89% (active)
same,growth inhibition,[5]; at 11.0 µM,98% (active)
same,growth inhibition,[5]; at 33.0 µM,98% (active)
same,growth inhibition,[5]; [18],100% (active)
same,growth inhibition,[5]; at 50.0 µM,89.7% (active)
same,growth inhibition,[5]; at 100.0 µM,98% (active)
same,growth inhibition,[6]; at 1.2 µM,39%
same,growth inhibition,[6]; at 3.7 µM,92% (active)
same,growth inhibition,[6]; [17],86% (active)
same,growth inhibition,[6]; at 11.0 µM,96% (active)
same,growth inhibition,[6]; at 33.0 µM,99% (active)
same,growth inhibition,[6]; [18],100% (active)
same,growth inhibition,[6]; at 50.0 µM,92.2% (active)
same,growth inhibition,[6]; at 100.0 µM,99% (active)
same,growth inhibition,[7]; at 1.2 µM,45%
same,growth inhibition,[7]; at 3.7 µM,97% (active)
same,growth inhibition,[7]; at 11.0 µM,99% (active)
same,growth inhibition,[7]; at 33.0 µM,100% (active)
same,growth inhibition,[7]; at 100.0 µM,99% (active)
same,growth inhibition,[8]; [17],81% (active)
same,growth inhibition,[8]; [18],99% (active)
same,growth inhibition,[8]; at 50.0 µM,85.8% (active)
same,growth inhibition,[9]; at 1.2 µM,50%
same,growth inhibition,[9]; at 3.7 µM,94% (active)
same,growth inhibition,[9]; at 11.0 µM,99% (active)
same,growth inhibition,[9]; at 33.0 µM,100% (active)
same,growth inhibition,[9]; at 100.0 µM,99% (active)
same,growth inhibition,[10]; [17],93% (active)
same,growth inhibition,[10]; [18],99% (active)
same,growth inhibition,[10]; at 50.0 µM,90.7% (active)
same,growth inhibition,[11]; at 1.2 µM,21%
same,growth inhibition,[11]; at 3.7 µM,87% (active)
same,growth inhibition,[11]; [17],93% (active)
same,growth inhibition,[11]; at 11.0 µM,99% (active)
same,growth inhibition,[11]; at 33.0 µM,99% (active)
same,growth inhibition,[11]; [18],99% (active)
same,growth inhibition,[11]; at 50.0 µM,89.2% (active)
same,growth inhibition,[11]; at 100.0 µM,99% (active)
same,growth inhibition,[12]; at 1.2 µM,-10%
same,growth inhibition,[12]; at 3.7 µM,94% (active)
same,growth inhibition,[12]; at 11.0 µM,97% (active)
same,growth inhibition,[12]; at 33.0 µM,98% (active)
same,growth inhibition,[12]; at 100.0 µM,99% (active)
same,growth inhibition,[13]; at 1.2 µM,1%
same,growth inhibition,[13]; at 3.7 µM,92% (active)
same,growth inhibition,[13]; at 11.0 µM,96% (active)
same,growth inhibition,[13]; at 33.0 µM,96% (active)
same,growth inhibition,[13]; at 100.0 µM,96% (active)
same,growth inhibition,[14]; at 1.2 µM,9%
same,growth inhibition,[14]; at 3.7 µM,91% (active)
same,growth inhibition,[14]; at 11.0 µM,98% (active)
same,growth inhibition,[14]; at 33.0 µM,98% (active)
same,growth inhibition,[14]; at 100.0 µM,98% (active)
same,growth inhibition,[15]; [17],81% (active)
same,growth inhibition,[15]; [18],99% (active)
same,growth inhibition,[15]; at 50.0 µM,86.2% (active)
same,growth inhibition,[16]; at 1.2 µM,7%
same,growth inhibition,[16]; at 3.7 µM,90% (active)
same,growth inhibition,[16]; at 11.0 µM,98% (active)
same,growth inhibition,[16]; at 33.0 µM,98% (active)
same,growth inhibition,[16]; at 100.0 µM,97% (active)
